# Experimental data published in PubChem BioAssay (NCI).
# About 83,000 compounds went through this panel and 20% of them were active in at least one assay; those are over-represented in the sample as a whole.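 Step 1: grow cells in 96-well plates. Step 2: add test compound at a single concentration. Step 3: incubate 48 h. Step 4: record percent growth.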 Values without a mark were called inactive. Calls of active or inactive are those of the source. The calls were made as follows: active = growth percent below 10; inactive = the rest.
# Test system: HL-60(TB) leukemia
# Test: NCI-60 one-dose screen, 48 h (100 = growth as untreated, 0 = no growth, -100 = all killed)
# Details: 10 µM unless noted
row,Structure (SMILES),growth
1,CCCCCCN(CCCCCC)CCC(=O)Nc1ccc(S(=O)(=O)c2ccc(NC(=O)CCN(CCCCCC)CCCCCC)cc2)cc1,80%
2,Cc1c(N2CCCCC2)[nH]c2ccccc12,101%
3,COc1ccc(-c2nsc3c2NC(=O)CC3c2ccc3c(c2)OCO3)cc1 (stereo not drawn),-22.3% (active)
4,CC(=O)OC[C@H]1OC(Sc2sc(C(=O)c3ccc(Br)cc3)c(N)c2-c2nc3ccccc3s2)[C@H](OC(C)=O)[C@@H](OC(C)=O)[C@@H]1OC(C)=O (stereo partly drawn),113%
5,C=CCNC(=O)Cc1c(-c2ccc(OC)cc2)oc2c(OC)c3c(c(OC)c12)OCO3,102%
6,COc1ccc2oc(-c3ccc(Cl)cc3)c(N3CCN(C)CC3)c2c1,28.2%
7,CC(=O)c1c(C)[nH]c(-c2nc3ccc(N4CCN(C)CC4)cc3[nH]2)c1-c1ccccc1,4.85% (active)
8,CCOC(=O)c1cc2cccc(OC)c2oc1=O,117%
9,CNC(=O)c1cc(-n2ccc3cc(NC(=O)c4ccc(N5CCOCC5)c(C(F)(F)F)c4)ccc32)ccn1,66.3%
10,COc1ccc(/C=C2\SC(=Nc3ccccc3)NC2=O)cc1,-70.8% (active)
11,O=C(Cn1c[n+](CC(=O)c2ccc(-c3ccccc3)cc2)c2ccccc21)Nc1cccc2cccnc12,-37.2% (active)
12,N#CC1CCc2c(c(-c3ccc4nc(N)sc4c3)nc3ccc4[nH]ncc4c23)C1 (stereo not drawn),34.9%
13,C=CC[n+]1c(/C=C/C=C2\N(C)c3ccccc3C2(C)C)sc2ccc(OC)cc21,-21% (active)
